Values joined by “and” are separate entries in the source; they are usually repeats but may differ in a detail not shown here. Equal values may be shown once. Results filed as inconclusive are left out. Active and inactive are the calls of the source. Unless noted, calls follow the shape of the dose curve; as a rule, active = well fitted curve in the direction sought with a large enough effect; inconclusive = small, poorly fitted or top-dose-only effect, or another doubt; inactive = no such curve, though single readings can be large; an effect the other way counts as inactive or inconclusive. Where a SMILES comes first, the peptide text is derived from it. Non-standard residues stand in square brackets, D forms with d. Residues, ends and D or L forms follow the SMILES beside them. Bridges are numbered along the chain shown (N, C = ends). [ ]: non-standard residue; d: D form. The star is where a group is joined. Dab(CH2SO3H) = N[C@@H](CCNCS(=O)(=O)O)C(=O)O; X3 = CC[C@@H](C)CCCCC(=O)*; Orn = NCCC[C@H](N)C(=O)O; Dab = NCC[C@H](N)C(=O)O
Columns and labels:
[1] = Drug repurposing screens with cells derived from glioblastoma tumor samples (AID 1345199); settings: GBM patient neurospheres viability, ATP luminescence, 48 h; also: nearly all actives have a fitted effect of over 40% in size; also: potency is read from the fitted curve at half-maximal effect; as to activity, negative = cell killing: % is scaled to controls: 0 for no effect and ±100 for the full control effect
Method in brief: (§1)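 Four patient lines of CD133+ GBM neurospheres were screened at several concentrations; hits were retested in those lines plus three slower-growing GBM lines, using 48-hour treatment and ATP-based viability.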

astro = control astrocytes; experiment: as above; settings: viability, ATP luminescence, 48 h; series mostly up to 45.9 µM
Method in brief: as §1

[2] = biological target: Nuclear receptor subfamily 1 group I member 2 (Rattus norvegicus) (UniProt Q9R1A7); experiment: qHTS assay for small molecule activators of the rat pregnane X receptor (rPXR) signaling pathway (AID 651751; call rule not given here; also: 0% is about no effect); settings: rPXR reporter cells, luciferase (One-Glo), 24 h
Chain of Nuclear receptor subfamily 1 group I member 2 (Rattus norvegicus) (Q9R1A7 whole entry, looked up): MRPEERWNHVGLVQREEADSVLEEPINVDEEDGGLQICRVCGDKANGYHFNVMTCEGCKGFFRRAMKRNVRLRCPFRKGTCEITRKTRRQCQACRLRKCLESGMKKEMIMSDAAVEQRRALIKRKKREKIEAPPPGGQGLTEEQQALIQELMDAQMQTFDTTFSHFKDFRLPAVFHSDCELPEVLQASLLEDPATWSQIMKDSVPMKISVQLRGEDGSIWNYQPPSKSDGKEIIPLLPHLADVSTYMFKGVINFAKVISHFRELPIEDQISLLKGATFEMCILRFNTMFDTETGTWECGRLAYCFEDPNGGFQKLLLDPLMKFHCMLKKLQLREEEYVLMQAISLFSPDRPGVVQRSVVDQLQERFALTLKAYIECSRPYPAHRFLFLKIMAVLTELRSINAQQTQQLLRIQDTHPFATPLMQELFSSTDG

[3] = qHTS assay for small molecule activators of the human pregnane X receptor (PXR) signaling pathway (AID 720659; call rule not given here; also: 0% is about no effect); settings: DPX-2 HepG2 CYP3A4-luciferase, 24 h; series mostly up to 92.3 µM
[4] = qHTS assay to identify inhibitors of the type 1 interferon - major histocompatibility complex class I in skeletal muscle: Counter screen cell viability and HiBit confirmation (AID 1347412); settings: iHSKM muscle cells + IFN-b, HiBiT or CellTiter-Glo, 24 h; also: nearly all actives have a fitted effect of over 60% in size; also: potency is read from the fitted curve at half-maximal effect; as to activity change, negative = inhibition: % is scaled to controls: 0 for no effect and ±100 for the full control effect
Method in brief: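 Myoblasts (C25cl48, HLA-B HiBiT) seeded in medium without dexamethasone, IFN-b 4 ng/ml added except unstimulated columns; 1 hr later compounds pinned (12-pt 1:3, top 46 uM final). Incubated 24 hrs, lysed 10 min, luminescence measured.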

[5] = at 45.9 µM (top of the series), tumour line B
[6] = at 45.9 µM (top of the series), tumour line D
[7] = at 46.1 µM (top of the series), tumour line C
[8] = at 20 µM (top of the series), tumour line C
[9] = at 21.2 µM (top of the series), tumour line B
[10] = at 21.2 µM (top of the series), tumour line D

CO[C@H]1C=CO[C@@]2(C)Oc3c(C)c(O)c4c(O)c(c5c(nc6cc(C)ccn65)c4c3C2=O)NC(=O)/C(C)=C\C=C[C@H](C)[C@H](O)[C@@H](C)[C@@H](O)[C@@H](C)[C@H](OC(C)=O)[C@@H]1C
inactive: activity, negative = cell killing [1, 5] -10.2% | activity, negative = cell killing [1, 6] -26.2% | activity, negative = cell killing [1, 7] -2.47% | Potency (astro)

CC(C)(C)NC(=O)[C@@H]1C[C@@H]2CCCC[C@@H]2CN1C[C@@H](O)[C@H](Cc1ccccc1)NC(=O)[C@H](CC(N)=O)NC(=O)c1ccc2ccccc2n1
active: Potency ([1]; tumour line A) 4.47 µM
inactive: activity, negative = cell killing [1, 7] 7.54% | Potency (astro)

CC1(C)C(C=C(Cl)Cl)C1C(=O)OCc1cccc(Oc2ccccc2)c1 (stereo not drawn)
inactive: activity, negative = cell killing [1, 5] -14.8% | activity, negative = cell killing [1, 6] -15.5% | activity, negative = cell killing [1, 7] 6.86% | Potency (astro)

CC[C@@]1(O)C(=O)OCc2c1cc1n(c2=O)Cc2cc3c([N+](=O)[O-])cccc3nc2-1
active: Potency (astro) 1.26 µM

CC[C@@H](C)CCCCC(=O)N[C@@H](CCNCS(=O)(=O)O)C(=O)N[C@H](C(=O)N[C@@H](CCNCS(=O)(=O)O)C(=O)N[C@H]1CCNC(=O)[C@H]([C@@H](C)O)NC(=O)[C@H](CCNCS(=O)(=O)O)NC(=O)[C@H](CCNCS(=O)(=O)O)NC(=O)[C@H](CC(C)C)NC(=O)[C@@H](CC(C)C)NC(=O)[C@H](CCNCS(=O)(=O)O)NC1=O)[C@@H](C)O (X3-[Dab(CH2SO3H)]T[Dab(CH2SO3H)][Dab][Dab(CH2SO3H)][dL]L[Dab(CH2SO3H)][Dab(CH2SO3H)]T; lactam 4-C)
inactive: activity, negative = cell killing [1, 5] -7.01% | activity, negative = cell killing [1, 6] 10.8% | activity, negative = cell killing ([1]; at 46 µM (top of the series), tumour line A) -16.2% | Potency (astro)

O=CCCCC=O
inactive: activity, negative = cell killing [1, 5] -2.9% | activity, negative = cell killing [1, 6] -3.77% | activity, negative = cell killing [1, 7] -3.46% | Potency (astro) | max response [2] 2.91% | outcome [3]

CCCCC/C=C\C/C=C\CCCCCCCC(=O)O
inactive: activity, negative = cell killing [1, 5] -6.32% | activity, negative = cell killing [1, 6] -10.3% | activity, negative = cell killing [1, 7] 11.8% | Potency (astro) | max response [2] 6.19% and -3.59% | outcome [3]

O=C(Nc1ccc(Br)cc1)c1cc(Br)c(Br)s1
active: Potency (astro) 11.2 µM

CCCCCCCCCCCCCCCCCCOP(=O)([O-])OC1CC[N+](C)(C)CC1
inactive: activity, negative = cell killing [1, 8] -12.3% | activity, negative = cell killing [1, 9] -9.9% | activity, negative = cell killing [1, 10] -6.99% | Potency (astro)

CNc1cc(OC)c(C(=O)N[C@H]2CCN(Cc3ccccc3)[C@H]2C)cc1Cl
active: Potency ([1]; tumour line A) 7.08 µM | Potency ([1]; tumour line D) 20 µM
inactive: activity, negative = cell killing [1, 5] -17.5% | Potency (astro)

CCC(=O)OCC(=O)[C@@]1(OC(=O)CC)[C@H](C)C[C@H]2[C@H]3[C@H]([C@@H](O)C[C@@]21C)[C@@]1(C)C=CC(=O)C=C1C[C@H]3Cl
inactive: activity, negative = cell killing [1, 8] -8.97% | activity, negative = cell killing [1, 9] -7.29% | activity, negative = cell killing [1, 10] -17.3% | Potency (astro)

CCCCCCCC/C=C\CCCCCCCC(=O)O
inactive: activity, negative = cell killing [1, 5] 3.38% | activity, negative = cell killing [1, 6] -14.1% | activity, negative = cell killing [1, 7] 14.2% | Potency (astro) | max response [2] 0.673% and 2.82% | outcome [3]

CO[C@H](C(=O)[C@@H](O)[C@@H](C)O)C1Cc2cc3cc(O[C@H]4C[C@@H](O[C@H]5C[C@@H](O)[C@H](O)[C@@H](C)O5)[C@@H](O)[C@@H](C)O4)c(C)c(O)c3c(O)c2C(=O)[C@H]1O[C@H]1C[C@@H](O[C@H]2C[C@@H](O[C@H]3C[C@](C)(O)[C@H](O)[C@@H](C)O3)[C@H](O)[C@@H](C)O2)[C@H](O)[C@@H](C)O1 (stereo partly drawn)
active: Potency (astro) 0.112 µM

C=C1CC[C@@H]2[C@](C)(CO)[C@H](O)CC[C@@]2(C)[C@@H]1C/C=C1/C(=O)OC[C@H]1O
inactive: activity change, negative = inhibition ([4]; Viability, at 45.9 µM (top of the series)) -7.87%
active: Potency ([4]; HiBiT) 12.5 µM

CC(C)C[C@@H]1NC(=O)[C@H](CCCN)NC(=O)[C@H](C(C)C)NC(=O)[C@@H]2CCCN2C(=O)[C@@H](Cc2ccccc2)NC(=O)[C@H](CC(C)C)NC(=O)[C@H](CCCN)NC(=O)[C@H](C(C)C)NC(=O)[C@@H]2CCCN2C(=O)[C@@H](Cc2ccccc2)NC1=O (cyclo(V[Orn]L[dF]PV[Orn]L[dF]P))
active: Potency (astro) 3.98 µM

Cc1ccccc1
inactive: activity, negative = cell killing [1, 5] 6.08% | activity, negative = cell killing [1, 6] -15.8% | activity, negative = cell killing [1, 7] 2.61% | max response [2] -1.25% and 0.145% | outcome [3]

CCN(CC)CCOc1ccc(-c2nc3cc(Cl)ccc3s2)cc1
active: Potency (astro) 20 µM

CC(C)=O
inactive: activity, negative = cell killing [1, 5] -1.76% | activity, negative = cell killing [1, 6] -10.6% | activity, negative = cell killing [1, 7] -8.82% | Potency (astro) | max response [2] 2.78% | outcome [3]

— PubChem BioAssay (NCATS)
